From PubChem
VDR inhibitor = inhibitors of human vitamin D receptor; VDR-SRC2-3 peptide fluorescence polarization, 2 h; Potency, µM, inactives show max response, negative = inhibition, most hits filed as inhibitors; 400,000 tested, 0.93% active
Target sequence (P11473 whole entry, looked up): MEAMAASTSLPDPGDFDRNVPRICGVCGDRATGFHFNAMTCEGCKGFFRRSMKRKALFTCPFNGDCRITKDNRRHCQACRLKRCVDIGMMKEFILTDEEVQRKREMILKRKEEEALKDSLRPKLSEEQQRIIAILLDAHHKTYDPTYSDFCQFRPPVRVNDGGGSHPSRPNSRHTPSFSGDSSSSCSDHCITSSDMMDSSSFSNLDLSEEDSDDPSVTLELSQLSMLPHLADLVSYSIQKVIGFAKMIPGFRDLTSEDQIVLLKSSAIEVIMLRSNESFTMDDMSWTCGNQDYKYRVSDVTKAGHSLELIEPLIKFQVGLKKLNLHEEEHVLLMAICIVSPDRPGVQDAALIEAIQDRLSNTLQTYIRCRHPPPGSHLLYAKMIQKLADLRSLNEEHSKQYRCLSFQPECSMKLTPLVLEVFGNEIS
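Inhibition of the VDR/SRC2-3 peptide interaction is quantified by fluorescence polarization. Compounds (23 nl, pintool) incubate with the reagents for 2 hours at ambient room temperature.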
Tau ThT inhib = tau fibrillization inhibition (ThT binding); Potency, µM (highest dose often 57.4 µM), inactives show at the top dose activity, negative = inhibition, hits mostly inhibitors; AID 1460; recombinant tau K18 P301L, heparin-induced fibrillization, ThT fluorescence; P10636; 270,000 tested, 2.1% active; further: nearly all actives have a fitted effect of over 55% in size
Target sequence (P10636 561-689 P618L limits assumed): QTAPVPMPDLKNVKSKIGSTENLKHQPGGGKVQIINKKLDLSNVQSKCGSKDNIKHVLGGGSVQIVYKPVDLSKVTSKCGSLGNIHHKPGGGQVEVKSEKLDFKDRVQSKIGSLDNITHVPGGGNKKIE
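Fibril formation assay: tau K18 P301L at 15 uM with trace Alexa 594 label, heparin inducer 20 uM, pH 7 sodium acetate buffer, 37 C for 6 hr; endpoint ThT signal.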
PLK1 PBD block = blocks phosphopeptide binding to human PLK1 polo-box domain | P53350 | Plk1 PBD binding of FITC phosphopeptide, fluorescence polarization | Potency, µM, for the others: max response, negative = inhibition, most hits filed as inhibitors | 360,000 tested, 2.8% active; further: series mostly up to about 57 µM; nearly all actives have a fitted effect of over 65% in size
Tau fluor counter = counter-screen for tau fibril formation inhibitors. tau K18 P301L Alexa594 fluorescence, heparin fibrillization. Potency, µM (doses to about 57.7 µM), for the others: at the top dose activity change, negative = decrease. 280,000 tested, 0.93% active. AID 1463; further: nearly all actives have a fitted effect of over 55% in size
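Human tau K18 P301L (15 uM unlabeled, 0.24 uM Alexa 594-labeled) in 100 mM sodium acetate pH 7 with 20 uM heparin, 6 hr at 37 C. ThT 30 uM added, 1 hr ambient; Alexa 594 FP and total fluorescence read at 555/632 nm.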
Tau FP inhib = blocks human tau fibril formation measured by polarization; K18 P301L tau heparin fibrillization, Alexa594 FP, 6 h; Potency, µM (titrated, usually from 57.7 µM), inactives show at the top dose activity, negative = inhibition, actives largely listed as inhibitors; 280,000 tested, 0.39% active; further: nearly all actives have a fitted effect of over 55% in size
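Recombinant K18 P301L […], labeled with Alexa 594 at 0.24 uM over 15 uM unlabeled; heparin inducer 20 uM final; 37 C, 6 hr; FP endpoint.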
Sfp inh = blocks B. subtilis Sfp PPTase activity. Potency, µM, inactives show largest response in the series, negative = inhibition, actives largely listed as inhibitors. Q9F4F7. 310,000 tested, 3.5% active. AID 1490. Biochemical Sfp PPTase activity, qHTS;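 further: the enzyme is Sfp with the accession as filed and its product quenches rhodamine fluorescence; 0% = enzyme reaction without inhibitor and -100% = no enzyme wells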
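Compounds were incubated with enzyme (final 15 nM) for 15 min at room temperature before substrate addition started the reaction. Fluorescence at 525 nm excitation, 598 nm emission was recorded immediately and after 30 minutes.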
Starred values were filed as active, the others as inactive; ? = inconclusive; · = no result given; [ ] = remark or other dose. Shown are actives, neighbours in structure and some others; about 6% of the full set was active somewhere. The call rests on the fitted dose curve; in most records, active means well fitted curve in the direction sought with a large enough effect; inconclusive means small, poorly fitted or top-dose-only effect, or another doubt; inactive means no such curve, though single readings can be large; an effect the other way counts as inactive or inconclusive. Unless noted, on the % scale 0 is the no-effect control and ±100 the full control effect; potency means the concentration at half of the fitted maximal effect.

SMILES	VDR inhibitor	Tau ThT inhib	PLK1 PBD block	Tau fluor counter	Tau FP inhib	Sfp inh
CCc1cc2c(SCC(=O)NC3CCCC3)ncnc2s1	·	·	-2%	·	·	·
O=c1[nH]c2cc3c(cc2cc1CN(Cc1ccccc1)Cc1nnnn1Cc1ccco1)OCCO3	?	?	?	-21%	-5%	11µM*
Cc1ccc(S(=O)(=O)Nc2cc(C(C(=O)OC(C)C)C(=O)C(F)(F)F)c(O)c3ccccc23)c(C)c1 (stereo not given)	-6%	?	-19%	?	14%	56µM*
COc1ccc(NC(=S)NC(=O)c2ccccc2Cl)cc1	-19%	-14%	27µM*	-15%	-8%	-13%
CCOC(=O)c1cccnc1SC(CC)C(=O)N1CCOCC1 (stereo not given)	12%	-19%	-14%	-13%	-6%	11%
O=C(C(=O)N(C1CCCCC1)C1CCCCC1)c1ccccc1	·	·	-6%	·	·	·
C/C(=N\NC(=O)c1nnn(-c2nonc2N)c1CN(C)c1ccccc1)c1cccnc1	-20%	·	-2%	·	·	-6%
O=C(CN1CCOCC1)Nc1cc(C(F)(F)F)ccc1Cl	?	2%	21µM*	1%	7%	1%
N#Cc1ccccc1NCc1ccccc1	-15%	-9%	-11%	-4%	0%	3%
COc1ccccc1C(=O)NC(=S)N1CCCc2ccccc21	5%	4%	-7%	-3%	-2%	50µM*
COc1ccc(Nc2cc(C(=O)NCCCN3CCOCC3)c3ccccc3n2)c(OC)c1	-1%	?	-14%	-25%	9%	12%
COc1ccccc1NC(=O)c1ccccc1S(=O)(=O)c1ccccc1[N+](=O)[O-]	-16%	-1%	6µM*	-14%	2%	0%
CCc1ccc(C(=O)CSc2n[nH]c(C)n2)cc1	?	-4%	27µM*	7%	3%	56µM*
CCCCc1ccc(S(=O)(=O)NNC(=S)NCc2ccco2)cc1	-24%	-9%	-9%	-12%	-7%	4%
COc1cccc(NS(=O)(=O)c2ccc3[nH]cc(C(=O)NC(C)c4ccccc4)c(=O)c3c2)c1 (stereo not given)	?	11%	·	?	7.9µM*	·
CCC(=O)N1c2ccccc2CC1C(=O)NCCc1ccccc1OC (stereo not given)	1%	11%	·	10%	-1%	·
Cc1csc(Nc2ccccc2)n1	12%	-6%	30µM*	-4%	0%	-5%
CCOCCCn1c(=N)c(C(N)=S)cc2c(=O)n3cccc(C)c3nc21	79µM*	-14%	?	2%	-7%	-109%
CN1/C(=C\C(=O)COC(=O)c2ccccc2O)C(C)(C)c2ccccc21	4%	?	-1%	-27%	12%	-6%
C=C(C(C)=O)C(O)c1ccco1 (stereo not given)	-16%	28µM*	·	-24%	?	?
CCC1(C)Cc2c(C#N)c(SC)nc(N3CCOCC3)c2CO1 (stereo not given)	7%	·	3%	·	·	·
CCOC(=O)[C@]12CCCC=C1N(Cc1cccc3ccccc13)C(=O)[C@H](CC(=O)N1CCSCC1)C2	·	·	-1%	·	·	·
CC(C)C(=O)Nc1cc2c3c(c1)CCN3C(=O)CC2	-6%	·	4%	·	·	15%
Cn1c(N)c(C(=O)CSc2nnc(-c3c[nH]c4ccccc34)n2C2CC2)c(=O)[nH]c1=O	12%	·	-18%	·	·	·
Cc1cccc(CS(=O)(=O)Cc2ccc(C(=O)NCCc3ccccc3)o2)c1	-18%	-4%	27µM*	-11%	-4%	14%
SMILES	VDR inhibitor	Tau ThT inhib	PLK1 PBD block	Tau fluor counter	Tau FP inhib	Sfp inh
CC1=CCC2C(=O)N(c3ccc(C(=O)N4CCCCCC4)cc3)C(=O)C2C1 (stereo not given)	-18%	-10%	17µM*	-15%	-8%	10%
Oc1ccc(Cl)cc1N=Nc1ccccc1	10%	·	0%	·	·	16%
COc1cc(/C=N/Nc2nc3ccccc3[nH]2)cc(OC)c1O	2%	11µM*	-13%	16µM*[quencher]	?	14µM*
CCOc1ccc(C(=O)OC(C)C(=O)N2CCN(Cc3ccccc3)CC2)cc1 (stereo not given)	-8%	·	2%	·	·	·
O=C(O)c1cc(N(Cc2ccccc2O)Cc2cc(O)ccc2O)ccc1O	50µM*	18µM*	·	?	-6%	18µM*
CC1CCC(NC(=O)CCS(=O)(=O)c2ccc3c(c2)NC(=O)CS3)CC1 (stereo not given)	-15%	·	-4%	·	·	-3%
N=c1cc(C2(O)CCCCC2)n2c(nc3ccccc32)s1	2%	-19%	-6%	-13%	-5%	-17%
CCOc1cccc2sc(NC(=O)CS(=O)(=O)c3ccc(C)cc3)nc12	16%	5%	·	1%	?	·
COc1ccc(-c2nc(=S)[nH][nH]2)cc1OC	-20%	-2%	-9%	1%	3%	56µM*
Oc1ccccc1N1CCN(C(=S)NCCc2ccccc2)CC1	-13%	?	-14%	-26%	10%	45µM*
COC(=O)c1c(N2C(=O)[C@H]3[C@@H](C2=O)[C@]2(C(=O)Nc4ccc(C)cc42)N2CCC[C@@H]32)sc(C)c1C	·	1%	·	-2%	-1%	-2%
C/C(=N\Nc1ccc([N+](=O)[O-])cc1)c1ccc(N)cc1	-1%	6%	3%	1%	-4%	?
COc1cccc(Cc2nc3ccccc3nc2SCC(=O)NCc2ccc(C)cc2)c1	13%	3%	·	-1%	-2%	·
N#CCCN1CCN(C(=S)c2ccc(-c3cccc(Cl)c3)o2)CC1	6%	?	-27%	-28%	2%	45µM*
Cc1ccnc(Nc2nc(-c3c(C)nc4sccn34)cs2)c1	-19%	7.9µM*	-4%	14µM*[quencher]	7%	?
COC(=O)N[C@@H](c1cccc(F)c1)C(C(C)=O)C(=O)OC (stereo not given in full)	·	0%	·	-1%	-1%	-7%
CN(C)c1ccc(/C=N/NC(=O)COc2ccccc2)cc1	4%	?	-16%	-17%	-1%	3%
